# Results from PubChem BioAssay (NCI).
# The panel holds about 83,000 compounds, 20% with a hit somewhere; the sample as a whole holds those more often.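 Single-dose data. Exposure time 48 hours. Values below 10 considered active.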 Activity calls are given as the source filed them.
# Tested on: MDA-MB-468 breast
# Test: NCI-60 one-dose screen, 48 h (100 = growth as untreated, 0 = no growth, -100 = all killed)
# Conditions: 10 µM unless noted
row,Compound,growth
1,Cn1cc(-c2nonc2-c2c[nH]c3ccccc23)c2cc(Br)ccc21,59.5% (inactive)
2,C=C(C)[C@@H]1CC[C@]2(COC(C)=O)CC[C@]3(C)[C@H](CC[C@@H]4[C@@]5(C)CCCN(C(C)=O)C(C)(C)[C@@H]5CC[C@]43C)[C@@H]12,-49.5% (active)
3,C=CCNc1nc(NN2C(=O)c3cccc4cccc(c34)C2=O)nc(-n2cnc3ccccc32)n1,80.5% (inactive)
4,CCN(CC)CC(C)(C)C(=O)/C=C/c1ccccc1,-15.2% (active)
5,O=c1[nH]ccc2c(S(=O)(=O)N3CCCNCC3)cccc12,15.9% (inactive)
6,Cc1[nH]c(C(=O)Nc2ccc(C(=O)N3CCNCC3)cc2OC(C)C)c(Cl)c1Cl,64.8% (inactive)
7,Fc1ccc2nc3c(cc2c1)CSc1nnc(-c2ccc[nH]c2=S)n1N3,105% (inactive)
8,Nc1nc(N)c2cc(Sc3ccc4ccccc4c3)ccc2n1,10.2% (inactive)
9,C#Cc1cc(OC)c(C(=O)Nc2ccc(F)cc2C(=O)Nc2cccc(S(=O)(=O)C(F)(F)F)c2)cn1,-31.3% (active)
10,CCCCc1n(Cc2ccc3ccccc3n2)cc[n+]1Cc1ccc2ccccc2c1,-31.4% (active)
11,C#C[C@]1(O)CC[C@H]2[C@@H]3CC=C4c5sc(N(C)c6ccccc6)nc5CC[C@]4(C)[C@H]3CC[C@@]21C,76.2% (inactive)
12,CCCN(CCC)C(=O)[C@H](CC)[C@@H]1CC[C@@H](C)[C@@H]([C@H](C)[C@@H](O)[C@@H](C)C(=O)[C@H](CC)C2O[C@]3(C=C[C@@H](O)[C@]4(CC[C@@](C)([C@H]5CC[C@](O)(CC)[C@H](C)O5)O4)O3)[C@H](C)C[C@@H]2C)O1 (stereo not given in full),-24.6% (active)
13,c1ccc(CCn2cccc2)nc1,114% (inactive)
14,O=C(O)C1CCCN1C(=O)OCc1ccccc1 (stereo not given),115% (inactive)
15,COC1=CC(=O)C(OC)=C(O)C1=O,91.8% (inactive)
16,O=C(O)c1cn(C2CC2)c2cc(N3CCN(C(=O)CSc4nnc(-c5ccc(Cl)cc5)n4-c4ccccc4)CC3)c(F)cc2c1=O,101% (inactive)
17,Cc1ccc(S(=O)(=O)Nc2sccc2-c2nc(-c3ccccc3)no2)cc1,97.7% (inactive)
18,COc1cc(-c2csc(NC(=O)Nc3cc(Cl)cc(Cl)c3)n2)cc(OC)c1OC,-6.75% (active)
19,O[C@@H]1CCO[C@H](c2ccc3ccccc3c2)C1,107% (inactive)
20,CCN(CC)CCN1C(=O)c2c(c(C)c3c(oc4ccc(OC)cc43)c2C)C1=O,101% (inactive)

row,Compound,growth
1,CCOC(=O)c1cc(C)n(-c2ccc(C(=O)O)cc2)c1C,65.5% (inactive)
2,Cc1cc(=O)oc2cc(Oc3nc(Br)cn4c(Br)cnc34)ccc12,41.4% (inactive)
3,O=C(Nc1ccc2c(c1)-c1ccccc1C2)C1CC(=O)N(c2ccc3c(c2)OCO3)C1 (stereo not given),52.7% [50 µM] (inactive)
4,COc1ccc(C(=O)c2cc3c(N)c(C(=O)Nc4ccc(Br)cc4)sc3nc2C)cc1,72.8% (inactive)
5,Cc1cc2c(-c3nc4ccccc4n3C)c(O)c(O)cc2c(O)c1-c1c(C)cc2c(-c3nc4ccccc4n3C)c(O)c(O)cc2c1O,35.7% (inactive)
6,COc1ccc(C(=O)N2c3ccccc3Sc3ccccc32)c(F)c1,-13.7% (active)
7,Nc1c(C(=O)O)cc(Cl)cc1[N+](=O)[O-],96.2% (inactive)
8,CCOc1cc2ncc(C#N)c(Nc3ccc(OCc4cccc(F)c4)c(Cl)c3)c2cc1NC(=O)CCCCC1CCSS1 (stereo not given),70.4% (inactive)
9,COc1cc([C@@H]2c3cc4c(cc3[C@H](O)[C@H]3COC[C@@H]23)OCO4)cc(OC)c1OC,58% (inactive)
10,O=c1ccn(Cc2cn(-c3c4ccccc4nc4ccccc34)nn2)c(=O)[nH]1,-50.8% (active)
11,O=c1cc(N/N=C/c2ccc(F)cc2)c2cc(Cl)ccc2[nH]1,73% (inactive)
12,N=C(N)c1ccc(-c2ccc(-c3cc(Cl)cc(Cl)c3)o2)nc1,-73.9% (active)
13,O=C1c2ccccc2C(=O)c2c1ccc(C(=O)O)c2[N+](=O)[O-],119% (inactive)
14,COCCOCCCl,102% (inactive)
15,Cc1c(O)cc(-c2cnc(Nc3ccccc3)s2)c(O)c1C,57.4% (inactive)
16,COc1cc(/C(=C2/O[C@@H]([C@H]3COC(C)(C)O3)[C@H]3OC(C)(C)O[C@@H]23)c2ccc3ccccc3c2)cc(OC)c1OC,51.2% (inactive)
17,Cc1cn(-c2cc(NC(=O)c3cncc(C#Cc4c(N)ncc5ccc(F)cc45)c3)cc(C(F)(F)F)c2)cn1,50.8% (inactive)
18,COc1ccc(/C=N/NC(=O)c2cccc3cc[nH]c23)cc1O,11.3% (inactive)
19,COc1cc2oc(-c3cccc(C(=O)Nc4ccc(C)cc4)c3)cc(=O)c2c(OC)c1OC,54.5% (inactive)
20,NC1(CO)COC(c2ccccc2)OC1 (stereo not given),99.7% (inactive)
